# Assay outcomes: PubChem BioAssay, several laboratories
# CHT inh = human CHT choline transport inhibition; Q9GZV3; CHT-expressing cells, membrane potential dye, choline response; hits give low values; B-score at 10 µM; 0.86% of 310,000 active; AID 488975;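 active means B-score over 3 SD under the library average, and starting fluorescence ratio not unusually high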;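 further: choline stimulus applied at its EC90 after an EC20 pre-addition; B-score computed on integrated fluorescence ratio after choline addition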
# TMEM16A act = mouse TMEM16A channel activation, primary screen. AID 623877. Q8BHY3. HEK293 TMEM16A/YFP-H148Q/I152L, iodide quench fluorescence; hits give low values. B-score at 10 µM. 0.3% of 340,000 active;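 active means fluorescence-ratio B-score plate-corrected deviation score at least 3 library SD below zero, with starting fluorescence score within 5 deviations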;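 further: channel opened by trigger with iodide after compound preincubation; score built on the fluorescence ratio of max minus min over baseline; more negative score means more quench and so TMEM16A activation or potentiation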
# Rce1 inhib = blocks yeast Ras-converting enzyme; Q03530; yeast membranes, quenched prenylated peptide cleavage fluorescence; calls only; 0.27% of 290,000 active; AID 2563;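 active means fall in fluorescence gain of 50% or more versus controls, with final raw signal at or below 3038400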;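 further: plate controls were neutral control wells for no effect and wells lacking membranes for full effect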
# Target sequence (Q03530 whole entry, looked up): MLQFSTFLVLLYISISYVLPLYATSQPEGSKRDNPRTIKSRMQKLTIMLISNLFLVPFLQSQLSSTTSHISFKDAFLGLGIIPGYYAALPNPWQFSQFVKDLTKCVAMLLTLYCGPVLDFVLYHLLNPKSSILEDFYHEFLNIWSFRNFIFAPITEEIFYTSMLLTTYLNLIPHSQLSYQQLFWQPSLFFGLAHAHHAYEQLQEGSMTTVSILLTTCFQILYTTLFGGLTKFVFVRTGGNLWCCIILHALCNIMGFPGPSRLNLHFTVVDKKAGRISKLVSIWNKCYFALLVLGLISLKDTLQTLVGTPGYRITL
# Kir21 inh = blocks the mouse Kir2.1 inward-rectifier potassium channel; P35561; HEK293-Kir2.1, FluxOR thallium flux fluorescence; hits give low values; B-score at 10 µM; 0.85% of 310,000 active; AID 1672;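 active means fluorescence ratio B-score at or below minus 3 SD of library scores, with starting-brightness B-score within 2 SD, cut at about -4.2 in these data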;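 further: channel flux triggered by added potassium and thallium sulfate stimulus; B-score of peak minus minimum fluorescence over baseline after thallium stimulus; more negative B-score means stronger Kir2.1 block with less thallium influx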
# CHT PAM = allosteric activators of human choline transporter CHT; Q9GZV3; CHT-expressing cells, membrane potential dye, choline EC20; hits give high values; LV-AA mutant CHT in HEK293 cells; B-score at 10 µM; 0.49% of 310,000 active; AID 488977;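 active means initial fluorescence not abnormally high and integrated response B-score, plate-corrected, over 3 SD above library mean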
# TMEM16A inh = inhibitors of mouse TMEM16A calcium-activated chloride channel | normalized B-score (activity score, 25-100; higher = stronger inhibition) at 10 µM | HEK293 TMEM16A/YFP iodide influx fluorescence, ionomycin | Q8BHY3 | AID 588511 | 1.2% of 310,000 active;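 active means ratio plate-corrected score three or more library SD toward inhibition, starting fluorescence score within five deviations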;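 further: score derived from kinetic fluorescence span divided by baseline fluorescence per well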
# TMEM16A reconf = re-confirmation of mouse TMEM16A chloride channel inhibitors. shares compounds with TMEM16A inh. HEK293 TMEM16A/YFP-H148Q, iodide quench fluorescence; ionomycin added to raise cell calcium. inhibition, % at 10 µM. 39% of 2,300 active. AID 652189;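 active means mean duplicate percent inhibition, scaled so buffer wells are 0 and the reference blocker 100, over three buffer SD above buffer mean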
# TMEM16A Ca cntr = alters calcium mobilization in TMEM16A HEK293 cells, counter-screen; shares compounds with TMEM16A inh; TMEM16A/YFP HEK293, Fluo4 calcium mobilization; calcium response (% of ionomycin), % at 10 µM; 2% of 2,300 active;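 active means duplicate-averaged calcium signal over 20% of the ionomycin maximum, relative to buffer baseline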;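 further: each well's signal is peak minus trough fluorescence divided by its pre-addition baseline; 0% = buffer wells and 100% = ionomycin wells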
# Parental YFP cnt = parental YFP-HEK293 iodide quench counter-screen activity. AID 652233. ionomycin. 2,300 tested, under 10 active. YFP ratio F(max-min)/F0 at 10 µM. shares compounds with TMEM16A inh;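 active means yellow fluorescent protein signal ratio exceeding the buffer control mean by over 5 SD of those controls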;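 further: ratio is mean of duplicate wells from kinetic YFP trace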
# ClC-1 rat inh = rat ClC-1 inhibition, TMEM16A specificity screen. shares compounds with TMEM16A inh. CHO ClC-1-YFP, iodide influx fluorescence quench; iodide control reads 0, buffer control 100. ratio percent, % at 10 µM. 2,300 tested, under 10 active. AID 652236;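 active means duplicate-mean ratio percent above the mean of iodide-only control wells, which defines zero, plus 5 of their SD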;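 further: higher percent means stronger block of ClC-1 iodide influx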
# The depositor's hits bear a star; i = inactive; . = not tested or not shown. The list is not random: actives were taken first. Their share in the collection is about 3.2%.
SMILES,CHT inh,TMEM16A act,Rce1 inhib,Kir21 inh,CHT PAM,TMEM16A inh,TMEM16A reconf,TMEM16A Ca cntr,Parental YFP cnt,ClC-1 rat inh
COc1ccc(N/C(=C2\CCCC2=O)C2CCCCC2)cc1,i,i,i,0.54,i,i,i,i,-1.05,-15.0
Cc1noc(C)c1COC(=O)CCc1nc2ccccc2s1,i,i,i,1.23,i,i,.,.,.,.
CCOC(=O)c1ccc(Nc2nc(-c3cccnc3)nc3ccccc23)cc1,i,i,i,-0.74,i,25*,38.0%*,i,-1.15,-20.5
CC(=O)N1N=C(c2ccc(Cl)cc2)CC1c1ccco1 (configuration not stated),i,i,i,-0.49,i,i,.,.,.,.
COc1ccc(/C=N/Nc2nnc(Cc3ccccc3)c(=O)[nH]2)cc1,i,i,i,-0.37,i,i,i,i,-0.357,-3.5
O=C(C1CCCCN1S(=O)(=O)c1ccccc1[N+](=O)[O-])N1CCCCC1 (configuration not stated),i,i,i,0,i,i,.,.,.,.
COc1ccc(NS(=O)(=O)c2ccc3c(c2)Cc2ccccc2-3)cn1,i,i,i,0.06,i,25*,i,i,-1.51,-3.0
O=C(NCCCn1ccnc1)c1nn2c(C(F)(F)F)cc(-c3ccc(Br)cc3)nc2c1Cl,i,i,i,-0.87,i,i,.,.,.,.
Cc1cc2n(n1)C(c1ccc(O)cc1)Nc1ccccc1-2 (configuration not stated),i,i,i,-1.18,i,i,.,.,.,.
O=C(CN1CCN(C(=O)C2CCCO2)CC1)Nc1ccc(Cl)c(Cl)c1 (configuration not stated),i,i,i,-0.93,i,i,.,.,.,.
CCCc1cc(=O)n2[nH]cc(-c3ccc(Cl)cc3)c2n1,i,i,i,-0.18,i,100*,i,i,-0.927,-13.5
O=C(Nc1cc(Cl)ccn1)C1(c2ccccc2)CC1(Cl)Cl (configuration not stated),i,i,i,0.72,i,i,.,.,.,.
C=CCn1c(SCC(=O)c2cccs2)nc2sc(CC)cc2c1=O,i,i,i,0.04,i,100*,64.5%*,i,-0.916,-16.5
CCOc1ccc(C(=O)N2CCC(C(=O)c3ccc4c(c3)OCCO4)CC2)cc1,i,i,i,-0.4,i,100*,i,i,-1.24,-12.0
CC(Oc1ccc(Cl)cc1)c1ccnn1S(=O)(=O)c1ccccc1 (configuration not stated),i,i,.,-2.75,i,100*,32.0%*,i,-1.14,-12.5
Cc1ccc(NC(=O)c2cccs2)cc1NC(=O)c1ccc(F)cc1,i,i,.,-0.01,i,i,.,.,.,.
COc1ccc(C(=O)Nc2ccccc2-c2nnn(CC(=O)N3CCOCC3)n2)cc1,i,i,i,-0.79,i,i,.,.,.,.
COc1ccc(S(=O)(=O)N(C)c2ccc(C(=O)N3CCCCC3)cc2)cc1,i,i,i,0.11,i,i,.,.,.,.
Cc1ccc(NC(=O)CNc2cccc(S(=O)(=O)N3CCCCC3)c2)cc1F,i,i,i,-3.24,i,25*,i,i,-0.877,-7.5
O=C(COC(=O)C1(c2ccc(F)cc2)CCCC1)Nc1ncc(C(F)(F)F)cc1Cl,i,i,i,-1.95,i,100*,55.0%*,i,-0.82,-11.0
O=C(OCc1ccc(Cl)cc1)c1ccccc1C(=O)c1ccccc1,i,i,i,-2.66,i,100*,i,i,-1.27,-3.5
